Measurements taken from PubChem BioAssay (NCATS).
Inconclusive results are not listed. Calls of active or inactive are those of the source. Unless noted, calls follow the shape of the dose curve; as a rule, active = well fitted curve in the direction sought with a large enough effect; inconclusive = small, poorly fitted or top-dose-only effect, or another doubt; inactive = no such curve, though single readings can be large; an effect the other way counts as inactive or inconclusive.

Legend:
[1] = molecular target: Lysosomal acid glucosylceramidase (Homo sapiens) (UniProt P04062); assay: Glucocerebrosidase-p2 (AID 348; in the data active = potency below about 10 µM; also: potency is read from the fitted curve at half-maximal effect); conditions: purified GBA, blue fluorogenic substrate, 40 min
In short: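 Compounds titrated from 0.6 nM upwards against 0.2 nM enzyme in pH 5.9 citric acid/KH2PO4, taurocholate, tween-20; blue fluorogenic substrate 80 uM, 40 min room temperature, stopped and read Ex 365/Em 440 for AC50.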

[2] = AP1 Signaling Pathway (AID 357; active = well fitted curve in either direction with a large enough effect, not every such curve was filed as active;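 also: ME-180 reporter cells stimulated with EGF at its EC50 level; % is scaled to controls: 0 for no effect and ±100 for the full control effect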); conditions: ME-180 AP-1-bla reporter, EGF-induced, beta-lactamase ratio, 5 h; at 7.69 µM (top of the series) unless noted
In short: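 Beta-lactamase reporter under AP-1 response element, ME-180 background. Stimulus: EC50 EGF. Compound exposure 5 h, 37 °C. Detection: CCF4, 2.5 h RT, 460/530 nm. Values: AC50 from titration.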

[3] = molecular target: Cytochrome P450 1A2 (Homo sapiens) (UniProt P05177); assay: p450-cyp1a2 (AID 410; calls by dose curve; also: potency is read from the fitted curve at half-maximal effect); conditions: recombinant CYP1A2, luciferin-ME demethylation, luminescence; series mostly up to 57 µM
In short: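 Inhibition was calculated relative to 57 uM furafylline (full inhibition). The reaction used human CYP1A2 at 20nM with Luciferin-ME at its Km, 100uM, driven by an NADPH-regenerating system for 60 min at room temperature.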

[4] = NFAT Signaling Pathway (AID 444; active = well fitted curve in either direction with a large enough effect, not every such curve was filed as active;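 also: carbachol stimulus at about its EC50 of 1 µM final; % is scaled to controls: 0 for no effect and ±100 for the full control effect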); conditions: Jurkat NFAT-bla M1, carbachol, beta-lactamase ratio, 5 h; at 7.69 µM (top of the series) unless noted
In short: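 Jurkat cells carrying an NFAT-driven β-lactamase reporter and co-transfected muscarinic M1 receptor were treated with compound plus carbachol (1 uM final, an EC50 level) for 5 h at 37 °C. CCF4 loading followed for 1 h at RT; 460/530 nm ratio gave %activity.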

[5] = Stat Signaling Pathway (AID 446; active = well fitted curve in either direction with a large enough effect, not every such curve was filed as active;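 also: ME-180 cervical cancer cells given 40 pM IL-6 alongside compound; SIE-controlled beta-lactamase reporter measured as 460/530 nm FRET emission ratio; % is scaled to controls: 0 for no effect and ±100 for the full control effect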); conditions: ME-180 SIE beta-lactamase reporter, IL-6 stimulated, 5 h; at 7.69 µM (top of the series) unless noted
In short: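 ME-180 SIE-bla cells; overnight plating; cpd + IL-6 40 pM, 5 h, 37 C; LiveBLAzer 2.5 h RT; 460/530 nm emission ratio. Normalized to 300 pM IL-6 and 125 nM JAK inhibitor controls.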

[6] = molecular target: Glucocorticoid receptor (Homo sapiens) (UniProt P04150); assay: GR-GFP Redistribution (AID 450;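 active = compounds whose dose series gives a full or clear partial fitted curve of increased nuclear translocation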; also: potency is read from the fitted curve at half-maximal effect); conditions: U2OS GR-GFP nuclear translocation, laser cytometry, 2 h
[7] = molecular target: Glucocorticoid receptor (Homo sapiens) (UniProt P04150); assay: GR-EFC Redistribution (AID 451; calls by dose curve; also: potency is read from the fitted curve at half-maximal effect); conditions: CHO-K1 GR-EFC translocation, beta-gal luminescence, 2 h
In short: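 CHO-K1 cells stably expressing nuclear-localized β-gal enzyme acceptor and GR fused C-terminally to the enzyme donor fragment; ligand-driven nuclear translocation restores β-gal by complementation. Compounds titrated up to 46 uM final, 2 h at 37 °C; luminescence read.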

[8] = molecular target: Mitogen-activated protein kinase 10 (Mus musculus) (UniProt Q61831); assay: JNK3 AlphaScreen Assay (AID 530; active = well fitted curve in either direction with a large enough effect, not every such curve was filed as active;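 also: kinase came from lysate of stimulated human HepG2 cells; signal reports phosphorylation of biotinylated GST-cJun 1-79 at Ser73 with 10 µM ATP; % is scaled to controls: 0 for no effect and ±100 for the full control effect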); conditions: JNK3 lysate, c-Jun phosphorylation; series mostly up to 57.1 µM
In short: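 JNK3 came from HepG2 lysates pre-activated with IL-1beta and TNF-alpha and phosphorylated biotinylated GST-cJun (1-79) at 10 uM ATP, pH 7.6, room temperature. Compounds were titrated. AlphaScreen signal used anti-phospho-cJun (Ser73) antibody.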

[9] = molecular target: Cytochrome P450 3A4 (Homo sapiens) (UniProt P08684); assay: qHTS Assay for Inhibitors and Substrates of Cytochrome P450 3A4 (AID 884); conditions: recombinant CYP3A4, Luciferin-PPXE luminescence; series mostly up to 57.1 µM; also: potency is read from the fitted curve at half-maximal effect; nearly all actives have a fitted effect of over 50% in size
In short: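 20 nM human CYP3A4 with 25 uM Luciferin-PPXE (at KM) in 200 mM KPO4, preincubated 10 min with compound; NADPH regeneration started a 60 min RT reaction. Luciferin detected by luminescence, normalized to 57 uM ketoconazole as full inhibition.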

[10] = molecular target: Cytochrome P450 3A4 (Homo sapiens) (UniProt P08684); assay: qHTS Assay for Activators of Cytochrome P450 3A4 (AID 885); conditions: recombinant CYP3A4, Luciferin-PPXE luminescence, 60 min; series mostly up to 57.1 µM; also: nearly all actives have a fitted effect of over 65% in size
In short: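 20nM CYP3A4 + 25uM Luciferin-PPXE (=KM), 200mM KPO4; cpd 10 min RT; NADPH regen, 60 min RT; stop w/ detection buffer, 20 min; luminescence. Normalized to 57 uM ketoconazole.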

[11] = molecular target: Dual specificity protein kinase CLK4 (Homo sapiens) (UniProt Q9HAZ1); assay: qHTS Assay for Inhibitors of CDC-like Kinase 4 (Kinase-Glo Assay) (AID 1770); conditions: recombinant Clk4, Kinase-Glo ATP depletion luminescence; series mostly up to 66.7 µM; also: nearly all actives have a fitted effect of over 65% in size; also: potency is read from the fitted curve at half-maximal effect
In short: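 25 nM Clk4 with 100 uM RS repeat peptide and 1 uM ATP (final) in Tris pH7.5, 10 mM MgCl2, 4.5 h at room temperature. Remaining ATP measured by Kinase-Glo luciferase luminescence.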

[12] = molecular target: Dual specificity protein kinase CLK4 (Homo sapiens) (UniProt Q9HAZ1); assay: qHTS Assay for Inhibitors of CDC-like Kinase 4 (ADP-FP Assay) (AID 1795); conditions: Transcreener ADP fluorescence polarization; series mostly up to 50 µM; also: nearly all actives have a fitted effect of over 60% in size; also: potency is read from the fitted curve at half-maximal effect
In short: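 Recombinant Clk4 (6.25 nM) phosphorylated 100 uM RS repeat peptide with 1 uM ATP in 25 mM Tris pH 7.5, 10 mM MgCl2, 0.5 mM EGTA, 2.5 mM DTT, 0.01% Triton X-100 for 1 h. ADP was detected by Transcreener ADP2 competitive fluorescence polarization after 30 min at room temperature.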

[13] = Primary qHTS for small molecule stabilizers of the endoplasmic reticulum resident proteome: Secreted ER Calcium Modulated Protein (SERCaMP) assay (AID 1508630); conditions: SH-SY5Y GLuc-SERCaMP (Gaussia luciferase released on ER calcium loss) secretion, thapsigargin, luminescence; series mostly up to 38.4 µM; also: % is scaled to controls: 0 for no effect and ±100 for the full control effect
In short: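 GLuc-SERCaMP-expressing SH-SY5Y cells, pretreated 16 h with compound, are challenged with thapsigargin to empty ER calcium stores; after 4 h, coelenterazine is added directly to the medium and luminescence is imaged.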

[14] = molecular target: 3',5'-cyclic-AMP phosphodiesterase 4B (Homo sapiens) (UniProt Q07343); assay: qHTS Assay for Inhibitors of PDE-IV (AID 607; active = well fitted activation curve with a large enough effect in the main read-out, with a control signal flat, not every such curve was filed as active; also: % of control where 0% means no effect); conditions: HEK293 ACTOne CNG channel cells, membrane potential fluorescence; series mostly up to 22.9 µM
In short: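 ACTOne HEK293 cells carry a modified cAMP-gated CNG channel and express endogenous PDE4; plated 1000 cells/well, compounds up to 22.9 uM final. Membrane-potential dye fluorescence (ex 535/em 590) was read; parental cells received 10 uM forskolin + 100 uM RO 20-1724.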

[15] = molecular target: Ubiquitin carboxyl-terminal hydrolase 1 (Homo sapiens) (UniProt O94782); assay: Inhibitors of USP1/UAF1: Pilot qHTS (AID 504865); conditions: purified USP1/UAF1, Ub-rhodamine cleavage fluorescence; series mostly up to 54.9 µM; also: nearly all actives have a fitted effect of over 35% in size; also: potency is read from the fitted curve at half-maximal effect
In short: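 USP1/UAF1 complex at 1 nM preincubated 15 min at room temperature with compound, then Ub-Rho substrate added at 150 nM final. Fluorescence (480/540 nm) read kinetically in 50 mM HEPES pH 7.8, 0.5 mM EDTA, 1 mM TCEP, 0.1 mg/ml BSA, 0.01% Tween-20.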

[16] = qHTS Assay for Identification of Small Molecule Agonists for Hypoxia Response Element Signaling Pathway (AID 914; active = well fitted activation curve with a large enough effect in the signal ratio, with a control signal flat, not every such curve was filed as active; the % refers to the signal ratio; also: % of control where 0% means no effect); conditions: ME-180 (cervical carcinoma) HRE-bla reporter, beta-lactamase ratio, CoCl2, 17 h; activation: hits give high values
In short: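 In Opti-MEM containing 0.5% dialyzed FBS and 10 mM HEPES, ME-180 HRE-bla cells received a compound titration and EC50 CoCl2. They were incubated 17 hours, then CCF4-loaded 2.5 hours at room temperature before ratio reading.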

[17] = molecular target: Cytochrome P450 2C19 (Homo sapiens) (UniProt P33261); assay: qHTS Assay for Inhibitors and Substrates of Cytochrome P450 2C19 (AID 899); conditions: recombinant CYP2C19, luciferin-H EGE luminescence; series mostly up to 57.1 µM; also: potency is read from the fitted curve at half-maximal effect; nearly all actives have a fitted effect of over 60% in size
In short: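 NADPH-dependent conversion of Luciferin-H EGE (10uM, at KM) by 5nM enzyme in 50mM KPO4, 60 min at 37C following 10 min compound preincubation. Stopped with luciferin detection buffer; luminescence read after 20 min.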

Glucocorticoid receptor (Homo sapiens), sequence (P04150 whole entry, looked up, the tested form may be a part): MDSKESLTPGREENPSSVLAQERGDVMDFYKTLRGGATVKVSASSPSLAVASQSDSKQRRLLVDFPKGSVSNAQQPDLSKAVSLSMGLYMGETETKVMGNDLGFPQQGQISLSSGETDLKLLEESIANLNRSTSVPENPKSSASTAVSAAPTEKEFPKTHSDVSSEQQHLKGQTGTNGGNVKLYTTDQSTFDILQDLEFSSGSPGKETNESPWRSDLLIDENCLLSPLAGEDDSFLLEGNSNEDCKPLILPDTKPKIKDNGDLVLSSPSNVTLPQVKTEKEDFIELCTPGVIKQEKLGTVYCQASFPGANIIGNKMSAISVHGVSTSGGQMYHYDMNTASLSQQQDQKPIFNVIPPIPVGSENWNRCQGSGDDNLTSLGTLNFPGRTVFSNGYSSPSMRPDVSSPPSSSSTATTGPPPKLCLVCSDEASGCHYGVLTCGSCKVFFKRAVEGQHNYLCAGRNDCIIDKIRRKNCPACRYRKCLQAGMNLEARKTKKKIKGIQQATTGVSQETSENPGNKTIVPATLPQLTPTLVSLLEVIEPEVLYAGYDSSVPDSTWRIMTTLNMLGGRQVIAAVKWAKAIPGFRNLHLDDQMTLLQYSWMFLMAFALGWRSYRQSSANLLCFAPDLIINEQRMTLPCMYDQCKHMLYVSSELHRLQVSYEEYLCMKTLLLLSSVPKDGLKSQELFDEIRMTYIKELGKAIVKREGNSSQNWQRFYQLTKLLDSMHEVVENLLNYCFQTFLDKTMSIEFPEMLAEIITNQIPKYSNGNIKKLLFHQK
3',5'-cyclic-AMP phosphodiesterase 4B (Homo sapiens), sequence (Q07343 whole entry, looked up): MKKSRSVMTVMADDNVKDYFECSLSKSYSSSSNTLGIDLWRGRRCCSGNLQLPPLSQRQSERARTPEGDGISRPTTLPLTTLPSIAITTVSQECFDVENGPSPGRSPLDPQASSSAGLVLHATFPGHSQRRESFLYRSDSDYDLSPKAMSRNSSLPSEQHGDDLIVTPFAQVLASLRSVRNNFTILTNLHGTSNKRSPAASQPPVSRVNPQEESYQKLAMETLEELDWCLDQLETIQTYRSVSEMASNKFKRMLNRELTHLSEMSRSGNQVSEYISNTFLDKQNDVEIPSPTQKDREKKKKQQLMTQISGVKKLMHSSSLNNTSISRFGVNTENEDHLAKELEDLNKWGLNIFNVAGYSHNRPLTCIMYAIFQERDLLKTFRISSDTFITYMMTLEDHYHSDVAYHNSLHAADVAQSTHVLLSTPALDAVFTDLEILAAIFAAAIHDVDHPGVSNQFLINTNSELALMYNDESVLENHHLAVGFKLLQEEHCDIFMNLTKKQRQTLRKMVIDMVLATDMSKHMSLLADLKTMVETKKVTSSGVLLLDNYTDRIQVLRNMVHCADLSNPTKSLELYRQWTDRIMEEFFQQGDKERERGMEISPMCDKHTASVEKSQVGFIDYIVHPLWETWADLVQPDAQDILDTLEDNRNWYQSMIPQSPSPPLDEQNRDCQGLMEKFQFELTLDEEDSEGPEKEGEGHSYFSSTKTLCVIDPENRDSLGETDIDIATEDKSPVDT
Cytochrome P450 3A4 (Homo sapiens), sequence (P08684 whole entry, looked up): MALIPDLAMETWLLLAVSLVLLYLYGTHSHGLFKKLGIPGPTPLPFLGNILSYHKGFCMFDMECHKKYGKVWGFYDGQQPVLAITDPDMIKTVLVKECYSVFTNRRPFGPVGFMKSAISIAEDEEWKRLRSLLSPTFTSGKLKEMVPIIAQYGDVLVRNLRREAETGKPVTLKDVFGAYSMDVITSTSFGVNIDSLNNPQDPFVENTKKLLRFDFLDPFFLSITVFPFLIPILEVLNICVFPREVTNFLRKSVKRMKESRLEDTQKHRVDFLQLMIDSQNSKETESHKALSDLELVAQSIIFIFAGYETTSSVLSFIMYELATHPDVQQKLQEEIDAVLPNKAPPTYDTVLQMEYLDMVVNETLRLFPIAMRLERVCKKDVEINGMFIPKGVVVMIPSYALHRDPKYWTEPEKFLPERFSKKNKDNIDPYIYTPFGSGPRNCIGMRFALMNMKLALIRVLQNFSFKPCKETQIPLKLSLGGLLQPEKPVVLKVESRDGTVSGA
Lysosomal acid glucosylceramidase (Homo sapiens), sequence (P04062 whole entry, looked up): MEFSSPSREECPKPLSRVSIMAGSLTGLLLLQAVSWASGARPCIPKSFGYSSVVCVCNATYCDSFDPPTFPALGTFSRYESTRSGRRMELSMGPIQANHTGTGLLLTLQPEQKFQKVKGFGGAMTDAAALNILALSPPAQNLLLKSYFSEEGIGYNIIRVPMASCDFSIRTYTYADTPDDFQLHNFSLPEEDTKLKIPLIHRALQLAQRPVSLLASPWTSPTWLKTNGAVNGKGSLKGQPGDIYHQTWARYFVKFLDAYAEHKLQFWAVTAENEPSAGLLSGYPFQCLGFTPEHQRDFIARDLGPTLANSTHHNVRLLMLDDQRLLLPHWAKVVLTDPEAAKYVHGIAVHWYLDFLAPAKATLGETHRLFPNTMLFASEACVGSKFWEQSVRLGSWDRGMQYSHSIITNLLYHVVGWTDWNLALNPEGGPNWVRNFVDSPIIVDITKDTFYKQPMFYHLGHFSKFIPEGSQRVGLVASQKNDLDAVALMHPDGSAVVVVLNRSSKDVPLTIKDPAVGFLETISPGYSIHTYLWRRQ
Ubiquitin carboxyl-terminal hydrolase 1 (Homo sapiens), sequence (O94782 whole entry, looked up): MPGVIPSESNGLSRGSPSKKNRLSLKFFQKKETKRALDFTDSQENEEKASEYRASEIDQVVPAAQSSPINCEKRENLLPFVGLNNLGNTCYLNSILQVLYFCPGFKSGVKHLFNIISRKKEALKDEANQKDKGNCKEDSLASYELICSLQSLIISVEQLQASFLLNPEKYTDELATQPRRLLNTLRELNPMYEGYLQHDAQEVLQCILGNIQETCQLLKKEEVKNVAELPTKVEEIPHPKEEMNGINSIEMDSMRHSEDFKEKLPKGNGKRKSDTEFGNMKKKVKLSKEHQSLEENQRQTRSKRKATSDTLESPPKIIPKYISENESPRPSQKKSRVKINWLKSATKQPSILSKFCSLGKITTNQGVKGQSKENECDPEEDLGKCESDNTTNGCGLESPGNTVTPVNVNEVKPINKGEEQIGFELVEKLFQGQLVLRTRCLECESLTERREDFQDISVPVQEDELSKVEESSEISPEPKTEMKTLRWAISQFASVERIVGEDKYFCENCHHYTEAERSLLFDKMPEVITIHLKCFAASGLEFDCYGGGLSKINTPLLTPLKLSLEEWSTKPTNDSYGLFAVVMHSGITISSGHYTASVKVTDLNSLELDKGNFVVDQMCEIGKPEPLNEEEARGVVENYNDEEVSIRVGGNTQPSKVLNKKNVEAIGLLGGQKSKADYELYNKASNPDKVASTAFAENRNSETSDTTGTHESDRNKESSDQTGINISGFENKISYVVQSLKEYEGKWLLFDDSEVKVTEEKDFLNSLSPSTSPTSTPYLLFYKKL
Cytochrome P450 1A2 (Homo sapiens), sequence (P05177 whole entry, looked up): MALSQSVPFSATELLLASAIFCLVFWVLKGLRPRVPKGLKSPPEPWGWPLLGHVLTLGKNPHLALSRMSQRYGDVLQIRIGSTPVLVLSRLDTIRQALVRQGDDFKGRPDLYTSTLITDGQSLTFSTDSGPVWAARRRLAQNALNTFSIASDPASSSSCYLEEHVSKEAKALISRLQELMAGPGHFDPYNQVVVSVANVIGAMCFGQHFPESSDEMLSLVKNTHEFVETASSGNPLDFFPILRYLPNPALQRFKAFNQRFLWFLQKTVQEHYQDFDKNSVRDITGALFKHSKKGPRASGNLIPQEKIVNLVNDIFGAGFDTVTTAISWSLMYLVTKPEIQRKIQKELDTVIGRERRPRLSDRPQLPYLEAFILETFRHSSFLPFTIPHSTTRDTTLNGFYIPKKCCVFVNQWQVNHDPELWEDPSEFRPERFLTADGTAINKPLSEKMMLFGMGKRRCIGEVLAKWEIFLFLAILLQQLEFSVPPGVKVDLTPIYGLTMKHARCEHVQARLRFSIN
Dual specificity protein kinase CLK4 (Homo sapiens), sequence (Q9HAZ1 whole entry, looked up): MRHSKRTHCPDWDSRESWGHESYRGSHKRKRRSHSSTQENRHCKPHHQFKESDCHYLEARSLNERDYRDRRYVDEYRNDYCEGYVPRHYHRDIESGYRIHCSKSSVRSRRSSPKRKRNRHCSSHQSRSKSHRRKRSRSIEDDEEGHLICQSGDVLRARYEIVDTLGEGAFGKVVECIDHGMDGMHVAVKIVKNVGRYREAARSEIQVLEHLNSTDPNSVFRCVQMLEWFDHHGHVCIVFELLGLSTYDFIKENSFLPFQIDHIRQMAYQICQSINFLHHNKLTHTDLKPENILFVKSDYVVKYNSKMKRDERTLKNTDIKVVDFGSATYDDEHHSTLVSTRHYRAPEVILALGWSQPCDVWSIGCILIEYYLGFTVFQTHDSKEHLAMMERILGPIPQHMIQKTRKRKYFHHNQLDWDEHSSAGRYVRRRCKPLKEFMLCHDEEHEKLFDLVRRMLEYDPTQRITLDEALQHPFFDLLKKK
Cytochrome P450 2C19 (Homo sapiens), sequence (P33261 whole entry, looked up): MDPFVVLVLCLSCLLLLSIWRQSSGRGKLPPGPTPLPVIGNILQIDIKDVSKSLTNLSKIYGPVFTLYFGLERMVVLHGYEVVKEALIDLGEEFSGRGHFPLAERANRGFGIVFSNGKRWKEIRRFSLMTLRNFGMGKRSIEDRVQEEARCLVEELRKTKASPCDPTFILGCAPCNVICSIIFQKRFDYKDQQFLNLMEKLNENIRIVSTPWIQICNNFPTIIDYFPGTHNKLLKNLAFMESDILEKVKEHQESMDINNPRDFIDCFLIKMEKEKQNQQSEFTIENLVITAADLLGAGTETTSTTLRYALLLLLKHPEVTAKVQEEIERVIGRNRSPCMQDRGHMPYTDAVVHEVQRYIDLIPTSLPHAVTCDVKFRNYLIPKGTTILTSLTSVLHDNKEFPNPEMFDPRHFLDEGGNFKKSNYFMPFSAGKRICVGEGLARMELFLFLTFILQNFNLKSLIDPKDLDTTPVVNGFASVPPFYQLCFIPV

N#Cc1cccc(-c2nc(NCc3cccs3)c3ccccc3n2)c1
active: Potency [3] 0.316 µM | Potency [9] 3.98 µM
inactive: Potency [1] > 11.4 µM | activity change, negative = inhibition [2] -7.71% | activity change, negative = inhibition [4] -16.7% | activity, negative = inhibition [5] -29.9% | Potency [6] > 46 µM | Potency [7] > 46 µM | Potency [8] | Potency [10] | Potency [11] | Potency [12] | outcome [13]

Cc1cnc(CNc2cc(-c3ccccc3CN(C)C)ncn2)cn1
inactive: Potency [1] > 11.4 µM | activity change, negative = inhibition [2] 17.7% | activity change, negative = inhibition [4] -9.03% | activity, negative = inhibition [5] 7.96% | Potency [6] > 46 µM | Potency [7] > 46 µM | Potency [8] | Potency [14] | Potency [11] | Potency [12] | Potency [15] | outcome [13]

COc1ncc2nc(-c3cccs3)c(=O)n(Cc3cccs3)c2n1
inactive: Potency [1] > 11.4 µM | activity change, negative = inhibition [2] 5.34% | activity change, negative = inhibition [4] 5.36% | activity, negative = inhibition [5] -1.88% | Potency [6] > 9.22 µM | Potency [7] > 46 µM | Potency [8] | Potency [11] | Potency [12] | Potency [15] | outcome [13]

Cn1c(=O)c(-c2cccc(F)c2)nc2cncnc21
inactive: Potency [1] > 11.4 µM | activity change, negative = inhibition [2] -15.2% | activity change, negative = inhibition [4] 8.36% | activity, negative = inhibition [5] -5.84% | Potency [6] > 9.22 µM | Potency [7] > 46 µM | Potency [8] | Potency [14] | Potency [10] | activation [16] -8.58% | Potency [11] | Potency [12] | Potency [15] | outcome [13]

c1ccc2c(N3CCOCC3)nc(-c3ccoc3)nc2c1
inactive: Potency [1] > 11.4 µM | activity change, negative = inhibition [2] -5.2% | activity change, negative = inhibition [4] 12.4% | activity, negative = inhibition [5] -2.69% | Potency [6] > 46 µM | Potency [7] > 46 µM | Potency [8] | Potency [10] | Potency [11] | Potency [15] | outcome [13]
active: Potency [3] 1.26 µM | Potency [9] 6.31 µM | Potency [12] 14.1 µM

CN(C)C(=O)c1ccc(-c2ccc3ncnc(NCc4ccccc4)c3c2)cc1
inactive: Potency [1] > 11.4 µM | activity change, negative = inhibition [4] 13% | activity, negative = inhibition [5] 7.31% | Potency [6] > 46 µM | Potency [7] > 46 µM | Potency [8] | Potency [11] | Potency [12] | Potency [15] | outcome [13]
active: Potency [3] 15.8 µM

c1nc(NC2CC2)c2cc(-c3ccoc3)ccc2n1
active: Potency [3] 0.794 µM | Potency [11] 0.794 µM | Potency [12] 0.178 µM
inactive: Potency [1] > 11.4 µM | activity change, negative = inhibition [2] -18% | activity change, negative = inhibition [4] 6.95% | activity, negative = inhibition [5] -16.7% | Potency [6] > 46 µM | Potency [7] > 46 µM | Potency [8] | Potency [10] | Potency [15] | outcome [13]

COc1ccccc1CCn1c(=O)c(-c2cccs2)nc2cncnc21
active: Potency [3] 2 µM | Potency [9] 3.16 µM | Potency [17] 2 µM
inactive: Potency [1] > 11.4 µM | activity change, negative = inhibition [2] -29.2% | activity change, negative = inhibition [4] -5.89% | activity, negative = inhibition [5] -0.377% | Potency [6] > 9.22 µM | Potency [7] > 46 µM | Potency [8] | Potency [10] | Potency [11] | Potency [12] | Potency [15] | outcome [13]

Cc1noc(C)c1-c1nc(NCc2cccs2)c2ccccc2n1
inactive: Potency [1] > 2.29 µM | activity change, negative = inhibition [2] 3.98% | activity, negative = inhibition [5] -8.06% | Potency [6] > 46 µM | Potency [7] > 46 µM | Potency [8] | Potency [10] | Potency [11] | Potency [12] | outcome [13]
active: Potency [3] 0.2 µM | Potency [9] 6.31 µM | Potency [15] 10 µM

COc1ccc2[nH]cc(CCNc3ccnc(-c4ccc(C(=O)N(C)C)cc4)n3)c2c1
active: Potency [3] 12.6 µM | Potency [9] 3.16 µM
inactive: Potency [1] > 11.4 µM | activity change, negative = inhibition [2] -14.6% | activity change, negative = inhibition [4] -3.74% | activity, negative = inhibition [5] -20.4% | Potency [6] > 46 µM | Potency [7] > 46 µM | Potency [8] | Potency [14] | Potency [10] | Potency [11] | Potency [12] | outcome [13]

COc1ccccc1CCn1c(=O)c(-c2cccc(Cl)c2)nc2cncnc21
active: Potency [3] 0.316 µM | Potency [9] 6.31 µM | Potency [17] 0.251 µM
inactive: Potency [1] > 11.4 µM | activity change, negative = inhibition [2] -3.94% | activity change, negative = inhibition [4] -27.9% | activity, negative = inhibition [5] -13% | Potency [6] > 9.22 µM | Potency [7] > 46 µM | Potency [8] | Potency [10] | activation [16] -1.79% | Potency [11] | Potency [12] | Potency [15] | outcome [13]

Cc1ccccc1-c1cc(N2CCNCC2)ncn1
inactive: Potency [1] > 11.4 µM | activity change, negative = inhibition [2] 8.27% | activity change, negative = inhibition [4] 15.7% | activity, negative = inhibition [5] 8.55% | Potency [6] > 46 µM | Potency [7] > 46 µM | Potency [8] | Potency [14] | Potency [11] | Potency [12] | Potency [15] | outcome [13]

COc1cccc(Cn2c(=O)c(-c3cccs3)nc3cnc(OC)nc32)c1
inactive: Potency [1] > 11.4 µM | activity change, negative = inhibition [4] 25.8% | Potency [6] > 9.22 µM | Potency [7] > 46 µM | Potency [10] | Potency [11] | Potency [12] | Potency [15] | outcome [13]
active: Potency [3] 3.16 µM | Potency [9] 3.98 µM
